Bioassay records as filed in PubChem.
Myeloid diff MLP = induction of myeloid progenitor differentiation, primary screen, cell-based, flow cytometry, MLPCN library; ER-HoxA9 myeloid progenitors, lysozyme-GFP differentiation; calls only at 10 µM; hit rate 1% among 360,000;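 active means normalized GFP-positive differentiation at or above the plate's own cutoff, the solvent-only control mean plus 3 SD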;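 further: cells exposed to compound for four days before flow analysis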
NPR1 activator = GC-A stimulated cGMP production enhancers – HEK293 GC-A cells, cGMP TR-FRET, EC30 ANP, primary screen | hit rate 0.14% among 370,000 | Atrial natriuretic peptide receptor 1 (Homo sapiens), P16066 | activation, % at 10 µM | 0% at EC30 ANP, 100% saturating ANP; in the data active means activation above about 40%
Target sequence (P16066 whole entry, looked up): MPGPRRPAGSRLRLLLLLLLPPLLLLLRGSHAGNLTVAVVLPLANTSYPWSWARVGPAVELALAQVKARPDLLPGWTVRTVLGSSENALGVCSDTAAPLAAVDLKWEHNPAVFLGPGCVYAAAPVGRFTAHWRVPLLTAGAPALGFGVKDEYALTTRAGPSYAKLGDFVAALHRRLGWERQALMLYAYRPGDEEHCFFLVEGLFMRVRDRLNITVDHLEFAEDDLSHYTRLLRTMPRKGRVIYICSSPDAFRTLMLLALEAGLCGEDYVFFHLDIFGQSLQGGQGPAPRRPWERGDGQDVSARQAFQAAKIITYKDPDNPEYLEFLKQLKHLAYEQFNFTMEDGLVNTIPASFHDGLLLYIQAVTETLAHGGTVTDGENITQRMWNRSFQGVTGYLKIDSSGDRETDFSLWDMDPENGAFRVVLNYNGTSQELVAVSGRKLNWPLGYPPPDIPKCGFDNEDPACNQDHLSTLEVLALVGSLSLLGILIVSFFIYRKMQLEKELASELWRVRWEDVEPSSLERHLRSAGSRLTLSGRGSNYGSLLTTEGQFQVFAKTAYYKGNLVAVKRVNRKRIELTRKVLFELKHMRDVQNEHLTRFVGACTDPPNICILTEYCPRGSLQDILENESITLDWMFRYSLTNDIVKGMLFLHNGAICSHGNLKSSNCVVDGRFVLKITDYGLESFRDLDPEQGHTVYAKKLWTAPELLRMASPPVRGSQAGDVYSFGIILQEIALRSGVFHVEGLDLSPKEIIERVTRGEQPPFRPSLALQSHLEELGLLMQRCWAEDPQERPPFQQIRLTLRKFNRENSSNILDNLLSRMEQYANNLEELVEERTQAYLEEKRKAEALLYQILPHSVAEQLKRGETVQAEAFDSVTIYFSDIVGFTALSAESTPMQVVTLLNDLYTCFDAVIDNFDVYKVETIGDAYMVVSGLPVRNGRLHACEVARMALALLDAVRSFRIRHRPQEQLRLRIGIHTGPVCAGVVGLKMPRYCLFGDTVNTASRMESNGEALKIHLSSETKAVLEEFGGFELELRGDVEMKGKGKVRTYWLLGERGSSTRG
Exocytosis inh = LAMP-1 surface exposure blockers, TALL-104 cells – cell-based, flow cytometry, MLPCN library, primary screen; hit rate 0.66% among 360,000; TALL-104 LAMP-1 surface exposure; cells stimulated with thapsigargin and PMA; inhibition, % at 10 µM;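 active means inhibition above about 55%, limit read from the data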
GC-B act = human GC-B receptor activators, primary screen, HEK293 GC-B cells, cGMP TR-FRET, EC30 CNP; AID 1920062, 2024; activation, % at 10 µM; hit rate 0.11% among 370,000; Atrial natriuretic peptide receptor 2 (Homo sapiens), P20594; 0% at EC30 CNP, 100% saturating CNP;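 active means activation at 10 µM reaching about 35% in either raw or pattern-adjusted values, limit read from the data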
Exocytosis CP01 = inhibitors of lytic granule exocytosis, confirmation, TALL-104 cells, flow cytometry, Cherry Pick01; shares compounds with Exocytosis inh; LAMP-1 externalization; stimulated with PMA plus thapsigargin; inhibition, % at 10 µM; hit rate 11% among 1,500; AID 651954, 2012; in the data active means inhibition above about 60%;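 further: 0% = stimulated vehicle wells and 100% = unstimulated wells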
* = called active by the depositor; i = inactive; u = inconclusive; x = not tested or not shown; + = active, no number. Shown are actives, neighbours in structure and some others; about 1.8% of the full set was active somewhere.

SMILES	Myeloid diff MLP	NPR1 activator	Exocytosis inh	GC-B act	Exocytosis CP01
COc1ccccc1NC(=O)c1ccc(C(=O)c2ccccc2)o1	i	-4.4	86.3*	-5.9	-0.5
CC(C)C[C@H]1CN(CCCC[C@@H]2CNC(=O)C(=O)N2CCc2ccccc2)C(=O)C(=O)N1Cc1ccccc1	i	5.7	-4.2	6.0	x
Cc1ccc(C(=O)NCCN2CCOCC2)c(Cl)c1	+	-0.5	55.7*	-3.8	-13.2
Cc1ccc(C)c(CN2CCC(CNC(=O)Nc3ccc(Cl)cc3)CC2)c1	i	-18.3	65.9*	-7.6	-1.5
C(=C\c1ccccc1)/CSc1nnc(-c2cnccn2)n1Cc1ccco1	i	-8.8	62.7*	-11.6	-9.1
CCN(c1ccc(OC)cc1)S(=O)(=O)c1ccc(-c2cc(C)no2)s1	i	-0.1	74.6*	1.9	-4.7
Cc1ccccc1CN1CCN(CC(=O)NCc2ccccc2)CC1	i	6.6	1.4	4.2	x
COc1ccc(CC(=O)Nc2cc(Cl)ccc2N2CCCC2)cc1	i	-3.8	66.9*	-0.1	-3.8
Cc1c(C(=O)N(C)C2CCCCC2)sc2ncnc(N3CCN(c4ccccc4F)CC3)c12	i	x	85.1*	x	-14.2
Cc1ccc(CNC(=O)CN(c2cccc([N+](=O)[O-])c2)S(=O)(=O)c2ccccc2)cc1	i	-4.8	-0.4	6.5	x
COc1ccc(CCN2C(=O)CCC2(C)c2nnnn2Cc2ccccc2)cc1OC (stereo not given)	i	-6.2	-0.4	-2.9	x
N#CCOc1ccccc1CNC[C@H]1O[C@@H](n2cnc3c(=O)[nH]c(N)nc32)[C@H](O)[C@@H]1O	i	28.4	-5.6	30.0	x
Cc1oc(-c2ccc(Cl)cc2)nc1CS(=O)CC(=O)NCCCN1CCN(Cc2ccccc2)CC1 (stereo not given)	i	27.3	74.8*	-3.2	-8.2
CC(C)C(=O)c1cc2c(cc1NC(=O)c1ccccc1)OCCO2	i	-8.0	2.6	-3.8	x
CN(C)CCCNC(=S)NCC(c1ccc(Cl)cc1Cl)c1c[nH]c2ccccc12 (stereo not given)	i	-10.0	92.3*	-10.8	77.2*
CN1C(=O)c2cc(NC(=O)C3CC3)ccc2OC[C@H]2O[C@@H](CC(=O)NC3CCC3)CC[C@@H]21	x	1.4	x	3.3	x
C=CCn1c(SCC(C)=O)nc2scc(-c3ccc(C)o3)c2c1=O	i	11.7	85.1*	1.1	-9.9
Cc1ccc(Nc2nc(NCCO)c3ccccc3n2)cc1C	i	-5.1	58.3*	-5.0	-2.1
COc1cc(O)c(C(CC(=O)N2CCCC(C)C2)c2cc(OC)c(OC)c(OC)c2)c(OC)c1 (stereo not given)	i	-1.7	58.2*	-12.2	-15.3
O=S(=O)(N/N=C\c1ccccc1O)c1ccc(Cl)cc1	i	1.8	2.7	-0.9	x
COc1cccc(-c2cccc3c2NC(=O)C3(C)Cc2ccccc2F)c1 (stereo not given)	i	0.6	-4.1	-9.4	x
C=CCN1C(=O)[C@@H](CC(=O)NCCCN2CCCC2=O)[C@]2(C(=O)OCC)CCCCC/C=C/12	x	0.4	x	5.5	x
C/C(=N\N)c1c(-c2ccccc2)c2cc(C)ccc2[nH]c1=O	i	0.0	7.5	1.3	x
CCOc1ccc(N2C(=O)CC(NCCNc3ccc([N+](=O)[O-])cn3)C2=O)cc1 (stereo not given)	i	1.3	-1.6	-4.5	x
COc1ccc(/C=C/C(=O)N2CCCc3ccccc32)c(OC)c1	i	1.8	71.5*	3.9	-11.3
SMILES	Myeloid diff MLP	NPR1 activator	Exocytosis inh	GC-B act	Exocytosis CP01
Cc1ccccc1CC1CCN(CCCNC(=O)Nc2ccccc2)CC1	i	-4.7	63.2*	0.6	-13.1
COc1cccc(-c2cnc3c(NC=O)cc(-c4cc(C)c(O)c(C)c4)cn23)c1	u	-13.7	62.9*	-16.0	14.4
COc1ccccc1CCNC(=O)CCSc1nc(-c2ccco2)cc(C(F)(F)F)n1	i	-27.3	63.7*	-18.6	-4.6
N#Cc1nc(COc2ccccc2)oc1N1CCCCCC1	i	6.1	6.2	3.7	x
CN(Cc1ccccc1)S(=O)(=O)c1cccc(C(=O)OCc2ccccc2)c1	x	-2.5	x	2.1	x
O=C(Nc1ccc(S(=O)(=O)NCc2ccco2)cc1)c1ccc2ccccc2n1	i	-4.8	97.7*	4.7	-9.1
CCN(CC)CCCNc1ccc(-c2nnc(-c3ccc(OCC(C)C)cc3)o2)cn1	u	-5.4	61.6*	-9.6	94.7*
COc1cccc(O)c1CN1CCC(C(=O)Nc2ccc(-c3cccc(C)c3)cc2)CC1	i	-15.3	66.2*	-3.1	13.9
O=C(OCc1nc2ccccc2s1)c1ccc(Br)o1	i	1.6	0.9	-1.1	x
Cc1ccc(S(=O)(=O)CCC(=O)c2ccc(O)cc2O)cc1	i	-6.6	104.0*	2.0	44.5
COc1ccc2nc3ccccc3nc2c1NC(=O)c1ccc(Cl)cc1	i	1.5	2.2	-10.5	x
COc1ccc(-c2nnc(COc3ccc(Br)cc3C)o2)cc1	i	-0.6	-4.1	0.9	x
CCCCC(c1nc2ccccc2[nH]1)n1c(-c2ccccc2)nc2ccccc21 (stereo not given)	i	-21.3	-4.3	-20.4	x
CCOc1ccc(S(=O)(=O)N2CCN(Cc3ccc4c(c3)OCO4)CC2)cc1C	i	-0.3	65.3*	3.3	-13.9
O=C1c2ccccc2NC(c2ccccc2)N1Cc1ccccc1 (stereo not given)	i	-10.0	16.1	-7.6	x
COC(=O)[C@H]1C[C@@]2(N3CCCCC3)c3ccccc3N[C@H]2N1S(=O)(=O)c1ccc([N+](=O)[O-])cc1	x	-7.4	x	-5.5	x
CCN(CC)c1cc(C)c2cc(NC(=O)c3cccs3)ccc2n1	i	12.8	66.8*	3.7	-13.3
Cc1ccc(-n2nc3c(N4CCC(C(=O)NCc5ccccc5C)CC4)nnc(C)c3c2C)cc1	u	x	30.7	x	x
O=C(NCc1ccccc1)OCCN1C(=O)CCC12CCC(c1ccc(Cl)cc1)CC2 (stereo not given)	x	-20.5	x	-13.7	x
CC(c1ccon1)N(C)Cc1c(C(=O)N(C)Cc2ccccc2)nc2ccccn12 (stereo not given)	i	-3.3	71.2*	-7.7	-3.8
CC(C)C(NS(=O)(=O)c1cccc(C(F)(F)F)c1)C(=O)N1CCc2ccccc2C1 (stereo not given)	i	-4.5	76.2*	-7.5	-4.6
CCCCCC[C@H](CN(CCCC)S(C)(=O)=O)c1ccccc1	x	0.3	x	-9.3	x
Fc1ccc(CNC2CCN(Cc3ccccc3)CC2)cc1	i	-2.4	62.5*	0.5	-12.8
O=C(CNC1CCCCC1)Nc1ccc(S(=O)(=O)N2CCCCC2)cc1	i	-1.8	78.0*	3.5	21.1
C[C@@H]1CCN(C2CC2)S(=O)(=O)c2ccc(N3CCC[C@@H]3C)cc2O1	x	0.8	x	1.6	x
